Experimental findings from PubChem BioAssay AID784 (The Scripps Research Institute Molecular Screening Center, 2007) are described below.

About 130 (0.43%) of roughly 30,000 compounds were called active. The list comes from a sample in which actives are over-represented; it also holds similar structures and randomly drawn compounds. Unmarked numbers belong to inactive results. No stated cut-off is given here; in the data, active means activation above about 65%; inactive means the rest.

The target in the test is Lysosomal acid glucosylceramidase (Homo sapiens) (UniProt P04062). The test can be described thus: raising glucocerebrosidase activity, Gaucher cells – primary screen (AID 784).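 Further: 0% = vehicle wells and 100% = positive control wells.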 Particulars: L444P Gaucher fibroblasts, 4-MU-glucoside fluorescence, 3 days; at 10 µM; stronger effect = higher value.
Lysosomal acid glucosylceramidase (Homo sapiens), sequence (P04062 whole entry L483P): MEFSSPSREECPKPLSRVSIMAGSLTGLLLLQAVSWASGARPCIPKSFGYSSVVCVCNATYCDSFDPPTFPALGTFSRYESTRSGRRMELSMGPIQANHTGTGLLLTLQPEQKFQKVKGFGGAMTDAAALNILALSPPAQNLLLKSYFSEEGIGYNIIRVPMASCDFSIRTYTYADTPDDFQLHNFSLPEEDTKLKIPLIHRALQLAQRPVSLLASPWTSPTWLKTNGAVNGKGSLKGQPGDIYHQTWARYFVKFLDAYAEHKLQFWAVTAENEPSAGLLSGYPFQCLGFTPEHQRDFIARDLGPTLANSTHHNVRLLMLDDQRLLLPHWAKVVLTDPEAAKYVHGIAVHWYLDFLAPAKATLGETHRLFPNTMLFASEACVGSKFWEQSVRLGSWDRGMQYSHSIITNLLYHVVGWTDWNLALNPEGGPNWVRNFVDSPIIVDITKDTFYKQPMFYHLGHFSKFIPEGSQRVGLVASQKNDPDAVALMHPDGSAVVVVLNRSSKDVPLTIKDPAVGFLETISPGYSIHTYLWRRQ
As to `CCN1C(=O)CS/C1=N\c1nccs1`, the activation was -12.6%.

`O=C(O)c1ccc(NS(=O)(=O)c2cccc3nsnc23)cc1`: the activation is 1.35%.

On to `CC1CC(c2ccccc2)n2nc(NC(=O)c3cccs3)nc2N1` (stereo unspecified), for which the activation was -23.6%. With `COc1ccc(Br)cc1S(=O)(=O)N1CCN=C1C` the figure was -8.13%. On to `CCOC(=O)C1=C(C)NC(C)=C(C(=O)OCC)C1C1=COCCO1`, for which the activation is -5.96%. The same measure for `COC(=O)c1sccc1NC(=O)c1csc2c1CCCC2`: -10.4%; for `CN1CCN(S(=O)(=O)c2ccc(NC(=O)c3ccco3)cc2)CC1`: -8.04%. The same measure for `O=C(COC(=O)c1ccc2c(c1)OCCO2)NCc1ccccc1`: 1.84%; for `Cc1cc(C)cc(OCc2nnc(SCC(=O)Nc3ccccc3)o2)c1`: -21.4%. For the molecule `CCC12CN3CC(CC)(CN(C1)C31C(=O)N(C)c3ccc(C)cc31)C2=O` (stereo unspecified), the activation is -17.4%.

For the molecule `COC(=O)CCSc1nccn1Cc1ccccc1`, the activation is -3.3%. For the molecule `Cc1nc2c(c(=O)n1Cc1ccco1)c1nc3ccccc3nc1n2Cc1ccccc1`, the activation was -11.7%. The same measure for `COc1ccc(C(=O)CSc2nccc(=O)[nH]2)cc1`: -9.63%; for `CCOCCCNS(=O)(=O)Cc1ccccc1`: 6.43%; for `Cc1ccc(S(=O)(=O)N2CCN(C(=O)CCC(=O)NC3CCCc4ccccc43)CC2)cc1` (stereo unspecified): -7.53%. As to `CCn1nnc(NC(=O)c2c(OC)cccc2OC)n1`, the activation is 4.73%. With `CCn1c2c(c3ccc(OC)cc31)CCCC2=O` the figure was -2.82%. The same measure for `COCCCNC(=O)c1c(F)c(F)c(F)c(F)c1F`: -31.9%; for `CC(=NCc1ccco1)C1=C(O)c2ccccc2C1=O`: -41.5%; for `O=P(O)(CP(=O)(c1ccccc1)c1ccccc1)c1ccccc1`: -3.68%.

With `O=C(Nc1ccc(S(=O)(=O)N2CCCC2)cc1Cl)C1=COCCO1`, the activation is 22.5%. With `CCOc1ncccc1C(=O)OCc1cn2cc(Cl)ccc2n1` the figure was 2.09%; with `CC(c1ccccc1)n1c(NCCCn2ccnc2)nc2c1c(=O)[nH]c(=O)n2C` (stereo unspecified), -10.3%; with `Cc1ccc(C(=O)CSc2nc3ccccc3c(=O)n2N)o1`, -3.06%. The same measure for `O=C(NCc1cccnc1)c1cn(-c2ccccc2)nc1-c1cccs1`: -15.4%. With `COc1ccc(S(=O)(=O)N(CCCN2CCCC2=O)Cc2cc3c(C)ccc(C)c3[nH]c2=O)cc1` the figure was -24.5%.

For the molecule `CCCCNC(=O)CSc1nnc(-c2ccco2)n1C`, the activation was -32.4%. On to `CCN(CC(=O)NC(C)C)C(=O)CCNC(=O)c1ccc(Cl)cc1`, for which the activation is 21%. The same measure for `Cc1nnc(NC2=NCCCCC2)o1`: 8.3%. With `O=C(Nc1ccc2c(c1)nc1n2CCCCC1)c1cc(S(=O)(=O)N2CCOCC2)ccc1Cl` the figure was -3.59%; with `CNC(=O)C1CC(=O)N(Cc2ccc3c(c2)OCO3)C(=Nc2ccc(F)cc2)S1` (stereo unspecified), -16.6%. With `CCn1c(SCC(=O)NCC2CCCO2)nc2cc(S(=O)(=O)N3CCCCC3)ccc21` (stereo unspecified) the figure was -14.9%; with `CCN(C(=O)CSc1ncn[nH]1)c1cccc2ccccc12`, 4.77%; with `Clc1cccc(Cl)c1Cn1nnc(-c2cccs2)n1`, 10.2%.

Regarding `CC(=O)Cc1nsc(NC(=O)c2csc3c2CCCC3)n1`, the activation was -9.06%. With `COc1cccc(N(CC(=O)Nc2cccc(N(C)S(C)(=O)=O)c2)S(C)(=O)=O)c1` the figure was -7.1%. The same measure for `CC1(C)CC(=O)C=C(NCCCN2CCCC2=O)C1`: 48.7%; for `CCN1C(=O)C(C(=O)NC(C)c2ccccc2)C2CC1(C)Oc1ccccc12` (stereo unspecified): -6.62%; for `O=C(CN1C2CCC1CC(NC(=O)C1CC1)C2)NCc1ccccc1` (stereo unspecified): -20%. With `c1ccc(-c2nnc(SCc3nc4ccccc4[nH]3)o2)cc1` the figure was -6.36%; with `O=CN1CCN(C2CC(=O)N(c3ccc4c(c3)OCO4)C2=O)CC1` (stereo unspecified), -20.8%; with `Cc1c(C(=O)OCc2cc(=O)n3cc(Br)ccc3n2)oc2ccccc12`, 23%.

Regarding `COC(=O)c1sc(NC(=O)c2csc3c2CCCC3)nc1C`, the activation was 67.1% (active). For `CCOc1cc(CO)ccc1OCC(=O)N1CCCCC1`, the activation was 38.3%.

For the molecule `O=C(CN(CC1CCCO1)C(=O)CNS(=O)(=O)c1ccccc1)NCc1ccccc1` (stereo unspecified), the activation is -28.7%.

As to `CS(=O)(=O)N(CC(=O)N1CCN(Cc2ccc3c(c2)OCO3)CC1)c1ccc2c(c1)OCO2`, the activation was -6.7%. On to `Cc1cc(OCCN2CCCC2)ccc1C(C)C`, for which the activation was -12.4%.

With `Cc1nn(-c2ccccc2)c(C)c1C(=O)OCC(=O)NC(=O)NC1CCCCC1`, the activation was 59.8%. With `CCn1cc(C(=O)NCc2ccc(OC)cc2OC)c(=O)c2ccc(C)nc21` the figure was -10.1%.

As for `Cc1ccc(NC(=O)CN2CCC3(O)CCCCC3C2c2ccc3c(c2)OCO3)c(C)c1` (stereo unspecified), the activation is -20.4%. For `COC(=O)C(CC(=O)Nc1cc(C)ccc1C)Nc1ccccc1OC` (stereo unspecified), the activation is 3.63%. The same measure for `Cc1ccc(S(=O)(=O)NCC(=O)OCC(=O)N2CCc3ccccc32)cc1`: -6.72%; for `Cc1nc(SC(C)C)[nH]c(=O)c1Cc1ccccc1`: 1.07%. With `COc1cc(NS(=O)(=O)c2ccccc2)ccc1-n1nc(C)cc1C` the figure was 4.78%; with `CCc1nc(N2CCN(c3nc(C)cc(C)n3)CC2)c2oc3ccccc3c2n1`, -1.58%.

`COC(C)(C)[C@]12CC(O)(C(C)C)ON1[C@H]1CCCCC1N2O` (stereo partly specified): the activation is -2.77%.

Regarding `CCC(C)(C)NC(=O)C(c1cccn1C)N(Cc1ccc(C)cc1)C(=O)Cn1nnc2ccccc21` (stereo unspecified), the activation was -4.98%. With `Cc1nnc(SCC(=O)N2CCc3ccccc32)n1-c1ccccc1` the figure was -18.6%; with `CCCCSc1nnc(-c2ccc(C)cc2)o1`, 65.5% (active); with `COc1ccc(NC(=O)c2c(C)oc3c2CCCC3)cc1`, 9.49%. The same measure for `COc1ccc(Cn2c(=O)sc3ccccc32)cc1OC`: -6.04%; for `COc1ccccc1Nc1ncnc2c1oc1ccccc12`: -53.1%; for `COc1ccc(CNC2CCCCC2)cc1`: -12%. Take `CCOc1ccccc1-n1c(SCC(=O)N2CCCC2)nnc1-c1ccoc1C`: the activation is 0.64%. The same measure for `NC(CSC12CC3CC(CC(C3)C1)C2)C(=O)O` (stereo unspecified): -2.09%; for `Cn1nc(-c2ccc(N3CCOCC3)c(NC(=O)c3ccccc3)c2)c2ccccc2c1=O`: -54.8%; for `CCOC(=O)c1c(C)[nH]c(C(=O)COc2ccc3c(c2)OCO3)c1C`: 6.28%. With `O=C(Cn1cc(C(=O)c2cccs2)c2ccccc21)NCc1cccs1` the figure was 5.52%.

As to `COCCn1nnnc1CN1CCC(NC(=O)Nc2cccc(OC)c2)CC1`, the activation was 2.44%. With `Cc1cccc(NC(=O)COc2ccc(Br)cc2C)n1` the figure was 7.05%; with `COC(=O)[C@@H](NC(=O)NCc1cccc(OC)c1)C(C)C`, -5.38%; with `CC(=O)N1CCN(C(=O)c2cccc(S(=O)(=O)Nc3ccc(C)cc3)c2)CC1`, 5.73%. The same measure for `CCS(=O)(=O)N1CCN(C(=O)c2cccs2)CC1`: -24.4%; for `CC12C(=O)N(n3cnnc3)C(=O)C1C1C=CC2C1` (stereo unspecified): -8.37%; for `CCn1c(COc2cccc(OC)c2)nnc1SCC(=O)N1CCOCC1`: 2.04%. For `COc1ccc(CCNC(=O)c2ccco2)cc1`, the activation is -11.6%. Turning to `Cc1c(C)c2cc3c4c(oc3c(C)c2oc1=O)CCCC4`, the activation was 102% (active).

Turning to `Cc1ccc(S(=O)(=O)N(C)CC(=O)N2CCc3ccccc32)cc1`, the activation was 0.44%.

`O=C(Nc1ccc2c(c1)OCCO2)C1CCCN(c2ncccn2)C1` (stereo unspecified): the activation is -35.2%.

Turning to `CCn1c(COc2ccc(OC)cc2)nnc1SCC(=O)Nc1cc(OC)ccc1OC`, the activation was -5.85%.

As for `C=CCn1c(N)c(C(=O)OCC(C)C)c2nc3ccccc3nc21`, the activation is -9.15%.

Regarding `COC(=O)c1cn(CC(=O)NCc2cccs2)c2ccccc12`, the activation was -8.81%. `COc1ccc(CCN=C2SCC(=O)N2C)cc1OC`: the activation is -11.5%.

Take `O=C(CSc1nnc(-c2cccs2)n1-c1ccccc1)N1CCN(C(=O)c2ccco2)CC1`: the activation is -13.7%.

For the molecule `Cc1ccccc1NC(=O)c1cc(S(=O)(=O)N2CCOCC2)cs1`, the activation was -11.8%. For `O=C(Nc1nc2cc3c(cc2s1)OCCO3)c1cccc(S(=O)(=O)N2CCOCC2)c1`, the activation was 0.12%. In the case of `CCC(C)Sc1nc2c(c(=O)[nH]c(=O)n2C)n1CC(O)COc1cccc2ccccc12` (stereo unspecified), the activation is -21%.

Regarding `Cc1cc(NC(=O)COC(=O)c2ccc(F)c(S(=O)(=O)N3CCOCC3)c2)no1`, the activation was -7.98%. The same measure for `Cc1nc2nc3c(cn2n1)C(=O)CC(c1ccccc1)C3` (stereo unspecified): -10.1%; for `CC1=CC(C)(C)N(C(=O)CSc2nccn2C)c2cc(C)ccc21`: -9.35%; for `Cc1ccc(C(=O)NC2CC(C)(C)NC(C)(C)C2)c(C)c1`: -52.5%. With `COc1cc2c(cc1OC)C(c1ccncc1)CC(=O)N2` (stereo unspecified) the figure was -30.8%; with `Cc1cc(N2CCN(Cc3ccc4c(c3)OCO4)CC2)n2ncnc2n1`, 4.34%. Regarding `CCCCn1c(SCC(=O)N2CCC(C(=O)OCC)CC2)nc2cc(S(N)(=O)=O)ccc21`, the activation is -6.49%.

For `CCOC(=O)c1sc(/N=C/Nc2nc(C)c(C(=O)OCC)s2)nc1C`, the activation is -5.05%. With `CCOc1ccc(N2C(=O)CC(N(O)c3ccccc3)C2=O)cc1` (stereo unspecified), the activation is 20.8%. With `CCCSC1=C(C#N)C(c2ccccc2C)C(C(=O)OC)C(=O)N1` (stereo unspecified) the figure was -16.4%. For `CC(C)C(C(=O)NC1CCCCC1)N(CC1CCCO1)C(=O)CNS(=O)(=O)c1ccc(F)cc1` (stereo unspecified), the activation is -1.42%. In the case of `Cc1cc(C)nc(SCc2nnc(SCC(=O)OC3CCCCC3)o2)n1`, the activation is -16%.

With `C=C(C)c1cccc(C(C)(C)NC(=O)N2CCN(c3ncccn3)CC2)c1`, the activation was 0.53%. The same measure for `CCN(CC)S(=O)(=O)c1ccc(NC(=O)CN(c2cccc(F)c2)S(C)(=O)=O)cc1`: 83.1% (active).
